NP40-soluble protein abundance data for 15 targets are collected here from the supplement of paper PMC6411743.

± gives the standard deviation of the averaged measurements. Of roughly 6,200 targets only a part is listed; those with the largest changes were picked by preference.

Compound in this experiment: Nc1ncnc2c1ncn2[C@@H]1O[C@H](COP(=O)(O)OP(=O)(O)NP(=O)(O)O)[C@@H](O)[C@H]1O [adenylyl imidodiphosphate]
Put plainly: NP40-soluble protein abundance relative to vehicle (solubility fold change) (ratio); higher = more soluble protein in presence of AMP-PNP. A digest of the protocol:
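Each value is a fold change relative to the detergent-processed vehicle, calculated per replicate from vsn-normalised intensities. Jurkat crude lysate received eight concentrations (0.1 to 10 mM) for 10 min at room temperature and 3 min at 37 °C, then was solubilised in 0.8% NP40 with benzonase (60 min, 4 °C). The ultracentrifuged supernatant was TMT-labelled and run by LC-MS/MS in three independent experiments.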

UniProt A8MW92, sequence (A8MW92 whole entry, one chain of several): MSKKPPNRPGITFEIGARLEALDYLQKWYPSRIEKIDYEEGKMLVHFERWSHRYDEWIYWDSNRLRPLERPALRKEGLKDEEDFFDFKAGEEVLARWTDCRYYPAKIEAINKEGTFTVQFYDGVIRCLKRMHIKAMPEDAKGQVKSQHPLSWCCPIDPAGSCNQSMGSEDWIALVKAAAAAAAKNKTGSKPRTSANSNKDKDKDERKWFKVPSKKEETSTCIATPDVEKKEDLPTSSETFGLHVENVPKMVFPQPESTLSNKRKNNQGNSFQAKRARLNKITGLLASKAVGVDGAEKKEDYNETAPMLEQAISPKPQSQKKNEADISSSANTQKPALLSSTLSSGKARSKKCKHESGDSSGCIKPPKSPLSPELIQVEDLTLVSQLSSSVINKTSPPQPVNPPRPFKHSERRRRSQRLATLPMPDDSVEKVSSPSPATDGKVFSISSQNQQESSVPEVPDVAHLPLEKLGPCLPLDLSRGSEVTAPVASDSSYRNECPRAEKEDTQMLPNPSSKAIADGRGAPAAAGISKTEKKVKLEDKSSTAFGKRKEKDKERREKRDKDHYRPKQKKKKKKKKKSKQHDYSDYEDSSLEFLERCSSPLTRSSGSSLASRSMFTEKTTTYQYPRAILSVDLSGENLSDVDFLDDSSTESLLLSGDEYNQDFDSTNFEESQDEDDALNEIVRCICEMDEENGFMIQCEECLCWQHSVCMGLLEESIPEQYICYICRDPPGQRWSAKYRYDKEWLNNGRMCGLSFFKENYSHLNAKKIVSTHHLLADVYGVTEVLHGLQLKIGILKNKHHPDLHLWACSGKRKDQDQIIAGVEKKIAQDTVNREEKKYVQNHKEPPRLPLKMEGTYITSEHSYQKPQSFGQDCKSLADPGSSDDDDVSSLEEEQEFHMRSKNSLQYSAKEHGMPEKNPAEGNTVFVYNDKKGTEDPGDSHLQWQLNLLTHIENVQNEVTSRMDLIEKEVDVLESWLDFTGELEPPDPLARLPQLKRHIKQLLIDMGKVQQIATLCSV
UniProt O60563, sequence (O60563 whole entry): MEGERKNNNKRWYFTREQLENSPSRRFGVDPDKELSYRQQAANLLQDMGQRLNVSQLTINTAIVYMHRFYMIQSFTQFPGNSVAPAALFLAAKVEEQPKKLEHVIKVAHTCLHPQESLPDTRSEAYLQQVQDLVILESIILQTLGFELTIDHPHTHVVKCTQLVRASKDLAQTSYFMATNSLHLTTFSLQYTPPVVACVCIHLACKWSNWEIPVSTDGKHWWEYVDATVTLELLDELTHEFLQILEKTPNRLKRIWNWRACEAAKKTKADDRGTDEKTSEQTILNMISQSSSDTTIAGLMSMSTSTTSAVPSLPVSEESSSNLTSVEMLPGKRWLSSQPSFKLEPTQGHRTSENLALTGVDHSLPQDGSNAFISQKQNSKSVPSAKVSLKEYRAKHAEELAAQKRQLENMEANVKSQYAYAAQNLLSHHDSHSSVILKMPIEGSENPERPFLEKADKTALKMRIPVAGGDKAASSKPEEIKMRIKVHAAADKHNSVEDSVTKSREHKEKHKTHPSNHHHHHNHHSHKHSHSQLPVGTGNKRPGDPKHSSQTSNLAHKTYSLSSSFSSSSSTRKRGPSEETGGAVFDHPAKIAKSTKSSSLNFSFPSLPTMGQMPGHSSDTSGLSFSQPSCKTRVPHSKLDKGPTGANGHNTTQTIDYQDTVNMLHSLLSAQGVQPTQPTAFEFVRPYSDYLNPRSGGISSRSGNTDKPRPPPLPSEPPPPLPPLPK
UniProt P62191, sequence (P62191 whole entry, one chain of several): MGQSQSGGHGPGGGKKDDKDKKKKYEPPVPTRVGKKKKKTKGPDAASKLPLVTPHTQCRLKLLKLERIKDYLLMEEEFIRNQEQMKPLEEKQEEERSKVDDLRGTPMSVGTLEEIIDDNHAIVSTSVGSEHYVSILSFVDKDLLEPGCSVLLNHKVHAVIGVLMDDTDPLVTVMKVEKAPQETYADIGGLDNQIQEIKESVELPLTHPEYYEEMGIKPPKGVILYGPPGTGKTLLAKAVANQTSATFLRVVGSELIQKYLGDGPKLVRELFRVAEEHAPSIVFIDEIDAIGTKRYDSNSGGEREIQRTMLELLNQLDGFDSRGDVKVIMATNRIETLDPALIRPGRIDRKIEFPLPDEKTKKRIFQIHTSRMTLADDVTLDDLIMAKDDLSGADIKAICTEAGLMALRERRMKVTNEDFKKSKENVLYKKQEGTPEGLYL
UniProt O15116, sequence (O15116 whole entry): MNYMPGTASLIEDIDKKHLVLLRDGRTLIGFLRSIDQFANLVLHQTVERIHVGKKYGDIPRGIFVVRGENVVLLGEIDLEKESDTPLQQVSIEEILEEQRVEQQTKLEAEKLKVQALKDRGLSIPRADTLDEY
UniProt O43633, sequence (O43633 whole entry): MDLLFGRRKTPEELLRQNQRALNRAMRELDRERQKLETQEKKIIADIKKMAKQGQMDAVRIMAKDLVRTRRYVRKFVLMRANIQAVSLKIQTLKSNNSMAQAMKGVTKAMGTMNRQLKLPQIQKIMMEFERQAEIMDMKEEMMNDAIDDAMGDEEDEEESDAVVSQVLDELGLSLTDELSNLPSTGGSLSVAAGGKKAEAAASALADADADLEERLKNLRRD
UniProt O95232, sequence (O95232 whole entry, one chain of several): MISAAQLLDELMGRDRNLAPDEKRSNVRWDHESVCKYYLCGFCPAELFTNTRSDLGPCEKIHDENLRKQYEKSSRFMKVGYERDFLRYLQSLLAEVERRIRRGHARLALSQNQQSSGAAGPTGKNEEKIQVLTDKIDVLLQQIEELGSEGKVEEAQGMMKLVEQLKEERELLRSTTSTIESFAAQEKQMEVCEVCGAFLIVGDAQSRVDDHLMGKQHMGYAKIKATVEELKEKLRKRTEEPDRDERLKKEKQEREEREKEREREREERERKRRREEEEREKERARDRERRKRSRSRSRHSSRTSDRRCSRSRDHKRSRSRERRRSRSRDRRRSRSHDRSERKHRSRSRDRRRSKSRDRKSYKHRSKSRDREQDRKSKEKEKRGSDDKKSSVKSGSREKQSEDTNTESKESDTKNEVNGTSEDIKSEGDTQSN
UniProt Q9BVL2, sequence (Q9BVL2 whole entry, one chain of several): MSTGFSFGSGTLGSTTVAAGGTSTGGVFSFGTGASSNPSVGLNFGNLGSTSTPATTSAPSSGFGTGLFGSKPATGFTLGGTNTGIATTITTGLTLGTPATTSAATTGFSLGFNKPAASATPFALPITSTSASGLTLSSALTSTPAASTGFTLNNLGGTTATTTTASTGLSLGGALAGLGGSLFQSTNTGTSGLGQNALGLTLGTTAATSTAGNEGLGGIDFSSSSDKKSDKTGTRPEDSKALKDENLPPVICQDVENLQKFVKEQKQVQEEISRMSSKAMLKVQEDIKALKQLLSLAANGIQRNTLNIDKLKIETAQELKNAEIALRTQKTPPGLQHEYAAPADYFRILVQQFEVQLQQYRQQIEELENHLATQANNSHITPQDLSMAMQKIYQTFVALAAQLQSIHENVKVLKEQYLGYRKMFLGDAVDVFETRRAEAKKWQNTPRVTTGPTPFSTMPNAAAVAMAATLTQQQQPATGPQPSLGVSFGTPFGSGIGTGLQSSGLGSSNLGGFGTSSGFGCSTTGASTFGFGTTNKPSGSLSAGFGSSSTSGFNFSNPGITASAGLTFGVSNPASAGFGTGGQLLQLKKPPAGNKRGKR
UniProt P49585, sequence (P49585 whole entry, one chain of several): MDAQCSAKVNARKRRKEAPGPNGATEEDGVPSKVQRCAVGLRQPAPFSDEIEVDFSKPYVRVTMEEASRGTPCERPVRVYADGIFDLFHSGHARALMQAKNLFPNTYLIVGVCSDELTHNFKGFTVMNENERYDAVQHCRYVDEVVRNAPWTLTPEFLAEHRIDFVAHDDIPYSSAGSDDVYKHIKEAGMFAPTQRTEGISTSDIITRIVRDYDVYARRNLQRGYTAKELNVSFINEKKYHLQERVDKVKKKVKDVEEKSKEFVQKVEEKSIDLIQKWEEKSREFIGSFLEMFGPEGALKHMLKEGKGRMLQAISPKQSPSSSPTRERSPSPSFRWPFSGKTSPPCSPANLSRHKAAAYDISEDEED
UniProt Q9NVU0, sequence (Q9NVU0 whole entry, one chain of several): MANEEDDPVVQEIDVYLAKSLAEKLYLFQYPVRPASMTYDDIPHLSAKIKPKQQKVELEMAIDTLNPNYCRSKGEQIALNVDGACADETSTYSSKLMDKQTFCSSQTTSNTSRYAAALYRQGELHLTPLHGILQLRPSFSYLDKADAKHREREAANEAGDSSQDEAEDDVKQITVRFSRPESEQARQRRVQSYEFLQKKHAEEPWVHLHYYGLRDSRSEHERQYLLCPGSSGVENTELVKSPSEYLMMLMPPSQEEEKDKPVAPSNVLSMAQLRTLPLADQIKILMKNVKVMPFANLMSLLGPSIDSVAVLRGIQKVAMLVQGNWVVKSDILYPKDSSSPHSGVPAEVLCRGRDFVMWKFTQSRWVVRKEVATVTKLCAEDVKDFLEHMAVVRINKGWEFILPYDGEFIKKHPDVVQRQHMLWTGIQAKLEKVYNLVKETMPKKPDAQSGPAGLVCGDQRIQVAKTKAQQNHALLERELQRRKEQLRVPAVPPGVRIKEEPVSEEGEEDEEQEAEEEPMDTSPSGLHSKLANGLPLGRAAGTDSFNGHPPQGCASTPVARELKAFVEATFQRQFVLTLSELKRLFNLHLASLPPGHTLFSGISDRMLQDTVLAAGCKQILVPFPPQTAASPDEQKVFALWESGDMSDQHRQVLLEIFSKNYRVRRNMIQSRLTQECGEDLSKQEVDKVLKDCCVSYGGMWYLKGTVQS
UniProt O14735, sequence (O14735 whole entry): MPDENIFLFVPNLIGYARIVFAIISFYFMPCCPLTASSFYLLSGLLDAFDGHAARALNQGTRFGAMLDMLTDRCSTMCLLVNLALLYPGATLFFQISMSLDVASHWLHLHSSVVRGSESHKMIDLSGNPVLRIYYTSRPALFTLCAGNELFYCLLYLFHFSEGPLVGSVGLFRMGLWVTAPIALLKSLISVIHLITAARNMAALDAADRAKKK

Consider “A0A0C4DH01|Q9NVU0|Q9NVU0-4|Q9NVU0-5|Q9NVU0-2|Q9NVU0-3 (UniProt Q9NVU0)”, for which the NP40-soluble protein abundance by setting is: (concentration: 1mM) 1 ± 0.058; (concentration: 2mM) 1.02 ± 0.019; (concentration: 4mM) 1.06 ± 0.052; (concentration: 6mM) 1.03 ± 0.063; (concentration: 8mM) 1.02 ± 0.064; (concentration: 10mM) 1.07 ± 0.081.
With CCNT1 (UniProt O60563), the NP40-soluble protein abundance was determined as 1.1 ± 0.051 (concentration: 1mM); 1.19 ± 0.074 (concentration: 2mM); 1.21 ± 0.064 (concentration: 4mM); 1.25 ± 0.12 (concentration: 6mM); 1.31 ± 0.11 (concentration: 8mM); 1.4 ± 0.14 (concentration: 10mM).
Take CHMP2A (UniProt O43633): the NP40-soluble protein abundance came to 0.949 ± 0.013 (concentration: 1mM); 1.02 ± 0.094 (concentration: 2mM); 0.936 ± 0.021 (concentration: 4mM); 0.966 ± 0.043 (concentration: 6mM); 0.971 ± 0.031 (concentration: 8mM); 0.915 ± 0.078 (concentration: 10mM).
In the case of J3KPP4|O95232 (UniProt O95232), the NP40-soluble protein abundance is, setting by setting: (concentration: 1mM) 1.02 ± 0.036; (concentration: 2mM) 1.06 ± 0.058; (concentration: 4mM) 1.06 ± 0.019; (concentration: 6mM) 1.22 ± 0.015; (concentration: 8mM) 1.3 ± 0.039; (concentration: 10mM) 1.51 ± 0.049.
With G3V4X1|P62191|P62191-2 (UniProt P62191), the NP40-soluble protein abundance runs as follows: (concentration: 1mM) 0.942 ± 0.045; (concentration: 2mM) 0.906 ± 0.049; (concentration: 4mM) 0.888 ± 0.079; (concentration: 6mM) 0.896 ± 0.1; (concentration: 8mM) 0.882 ± 0.1; (concentration: 10mM) 0.89 ± 0.12.
In the case of C5orf51 (UniProt A6NDU8), the NP40-soluble protein abundance was 1.04 ± 0.014 (concentration: 1mM); 1.03 ± 0.025 (concentration: 2mM); 1.01 ± 0.025 (concentration: 4mM); 0.9735 ± 0.0065 (concentration: 6mM); 0.953 ± 0.017 (concentration: 8mM); 0.95 ± 0.05 (concentration: 10mM).
For the target “H7BYF2|Q5JRG1|Q9BVL2|Q9BVL2-2|Q9BVL2-3 (UniProt Q9BVL2)”, the NP40-soluble protein abundance (concentration: 1mM) amounted to 1.031 ± 0.0089; the NP40-soluble protein abundance (concentration: 2mM) was found to be 1.1 ± 0.095; the NP40-soluble protein abundance (concentration: 4mM) came to 1.04 ± 0.053; the NP40-soluble protein abundance (concentration: 6mM) is 1.03 ± 0.033; the NP40-soluble protein abundance (concentration: 8mM) is 1.04 ± 0.026; the NP40-soluble protein abundance (concentration: 10mM) stood at 1.11 ± 0.06.
As for M0QXA7|O95785-3 (UniProt O95785), the NP40-soluble protein abundance turned out to be 1.02 ± 0.031 (concentration: 1mM); 1.04 ± 0.029 (concentration: 2mM); 1.06 ± 0.013 (concentration: 4mM); 1.04 ± 0.034 (concentration: 6mM); 1.02 ± 0.023 (concentration: 8mM); 1.07 ± 0.032 (concentration: 10mM).
With H3BRF9|Q96K21|Q96K21-3 (UniProt Q96K21), the NP40-soluble protein abundance was 0.998 ± 0.015 (concentration: 1mM); 1.03 ± 0.05 (concentration: 2mM); 1.02 ± 0.049 (concentration: 4mM); 0.979 ± 0.02 (concentration: 6mM); 0.959 ± 0.028 (concentration: 8mM); 0.997 ± 0.044 (concentration: 10mM).
Turning to J3KNN5|Q9UJV9 (UniProt Q9UJV9), the NP40-soluble protein abundance is, setting by setting: (concentration: 1mM) 1.11 ± 0.029; (concentration: 2mM) 1.1 ± 0.043; (concentration: 4mM) 1.13 ± 0.073; (concentration: 6mM) 1.12 ± 0.035; (concentration: 8mM) 1.15 ± 0.053; (concentration: 10mM) 1.22 ± 0.065.
Take “E7EUU4|E7EX73|E9PGM1|Q04637-8|Q04637-4 (UniProt Q04637)”: the NP40-soluble protein abundance runs as follows: (concentration: 1mM) 1.06 ± 0.036; (concentration: 2mM) 1.12 ± 0.039; (concentration: 4mM) 1.12 ± 0.045; (concentration: 6mM) 1.14 ± 0.063; (concentration: 8mM) 1.15 ± 0.039; (concentration: 10mM) 1.17 ± 0.056.
Regarding “A0A0A0MQS0|A8MW92|F8W9L8|A8MW92-4 (UniProt A8MW92)”, the NP40-soluble protein abundance by setting is: (concentration: 1mM) 0.995 ± 0.044; (concentration: 2mM) 1.11 ± 0.088; (concentration: 4mM) 1.1 ± 0.041; (concentration: 6mM) 1.15 ± 0.036; (concentration: 8mM) 1.17 ± 0.081; (concentration: 10mM) 1.26 ± 0.019.
On to “C9JEJ2|H7BZN1|P49585|C9J050 (UniProt P49585)”, for which the NP40-soluble protein abundance is, setting by setting: (concentration: 1mM) 1.01 ± 0.028; (concentration: 2mM) 1.02 ± 0.022; (concentration: 4mM) 1.02 ± 0.015; (concentration: 6mM) 0.993 ± 0.027; (concentration: 8mM) 1 ± 0.02; (concentration: 10mM) 0.996 ± 0.01.
Take CDIPT (UniProt O14735): the NP40-soluble protein abundance runs as follows: (concentration: 1mM) 0.928 ± 0.062; (concentration: 2mM) 0.896 ± 0.042; (concentration: 4mM) 1 ± 0.019; (concentration: 6mM) 1.01 ± 0.088; (concentration: 8mM) 1.03 ± 0.073; (concentration: 10mM) 0.974 ± 0.039.
On to LSM1 (UniProt O15116), for which the NP40-soluble protein abundance came to 0.913 ± 0.018 (concentration: 1mM); 0.961 ± 0.041 (concentration: 2mM); 0.921 ± 0.0096 (concentration: 4mM); 0.918 ± 0.023 (concentration: 6mM); 0.907 ± 0.011 (concentration: 8mM); 0.897 ± 0.024 (concentration: 10mM).
